The supplement of paper PMC11732987, “Enantioselective OTUD7B fragment discovery through chemoproteomics screening and high-throughput optimisation” (Communications Chemistry, 2025)

Legend:
Assay in all cases: log2 ratio of Biotin-Ahx-Ub-VS probe labelling (fragment/DMSO); higher = less target engagement (more negative = stronger competition), active = hit call of the paper (q ≤ 0.05, log2 ratio ≤ -1)
Settings in all cases: compound concentration: 200 uM; treatment time: 3 h
UniProt O00507 = target: UniProt O00507
Sequence of UniProt O00507 (O00507 whole entry, the tested form may be a part): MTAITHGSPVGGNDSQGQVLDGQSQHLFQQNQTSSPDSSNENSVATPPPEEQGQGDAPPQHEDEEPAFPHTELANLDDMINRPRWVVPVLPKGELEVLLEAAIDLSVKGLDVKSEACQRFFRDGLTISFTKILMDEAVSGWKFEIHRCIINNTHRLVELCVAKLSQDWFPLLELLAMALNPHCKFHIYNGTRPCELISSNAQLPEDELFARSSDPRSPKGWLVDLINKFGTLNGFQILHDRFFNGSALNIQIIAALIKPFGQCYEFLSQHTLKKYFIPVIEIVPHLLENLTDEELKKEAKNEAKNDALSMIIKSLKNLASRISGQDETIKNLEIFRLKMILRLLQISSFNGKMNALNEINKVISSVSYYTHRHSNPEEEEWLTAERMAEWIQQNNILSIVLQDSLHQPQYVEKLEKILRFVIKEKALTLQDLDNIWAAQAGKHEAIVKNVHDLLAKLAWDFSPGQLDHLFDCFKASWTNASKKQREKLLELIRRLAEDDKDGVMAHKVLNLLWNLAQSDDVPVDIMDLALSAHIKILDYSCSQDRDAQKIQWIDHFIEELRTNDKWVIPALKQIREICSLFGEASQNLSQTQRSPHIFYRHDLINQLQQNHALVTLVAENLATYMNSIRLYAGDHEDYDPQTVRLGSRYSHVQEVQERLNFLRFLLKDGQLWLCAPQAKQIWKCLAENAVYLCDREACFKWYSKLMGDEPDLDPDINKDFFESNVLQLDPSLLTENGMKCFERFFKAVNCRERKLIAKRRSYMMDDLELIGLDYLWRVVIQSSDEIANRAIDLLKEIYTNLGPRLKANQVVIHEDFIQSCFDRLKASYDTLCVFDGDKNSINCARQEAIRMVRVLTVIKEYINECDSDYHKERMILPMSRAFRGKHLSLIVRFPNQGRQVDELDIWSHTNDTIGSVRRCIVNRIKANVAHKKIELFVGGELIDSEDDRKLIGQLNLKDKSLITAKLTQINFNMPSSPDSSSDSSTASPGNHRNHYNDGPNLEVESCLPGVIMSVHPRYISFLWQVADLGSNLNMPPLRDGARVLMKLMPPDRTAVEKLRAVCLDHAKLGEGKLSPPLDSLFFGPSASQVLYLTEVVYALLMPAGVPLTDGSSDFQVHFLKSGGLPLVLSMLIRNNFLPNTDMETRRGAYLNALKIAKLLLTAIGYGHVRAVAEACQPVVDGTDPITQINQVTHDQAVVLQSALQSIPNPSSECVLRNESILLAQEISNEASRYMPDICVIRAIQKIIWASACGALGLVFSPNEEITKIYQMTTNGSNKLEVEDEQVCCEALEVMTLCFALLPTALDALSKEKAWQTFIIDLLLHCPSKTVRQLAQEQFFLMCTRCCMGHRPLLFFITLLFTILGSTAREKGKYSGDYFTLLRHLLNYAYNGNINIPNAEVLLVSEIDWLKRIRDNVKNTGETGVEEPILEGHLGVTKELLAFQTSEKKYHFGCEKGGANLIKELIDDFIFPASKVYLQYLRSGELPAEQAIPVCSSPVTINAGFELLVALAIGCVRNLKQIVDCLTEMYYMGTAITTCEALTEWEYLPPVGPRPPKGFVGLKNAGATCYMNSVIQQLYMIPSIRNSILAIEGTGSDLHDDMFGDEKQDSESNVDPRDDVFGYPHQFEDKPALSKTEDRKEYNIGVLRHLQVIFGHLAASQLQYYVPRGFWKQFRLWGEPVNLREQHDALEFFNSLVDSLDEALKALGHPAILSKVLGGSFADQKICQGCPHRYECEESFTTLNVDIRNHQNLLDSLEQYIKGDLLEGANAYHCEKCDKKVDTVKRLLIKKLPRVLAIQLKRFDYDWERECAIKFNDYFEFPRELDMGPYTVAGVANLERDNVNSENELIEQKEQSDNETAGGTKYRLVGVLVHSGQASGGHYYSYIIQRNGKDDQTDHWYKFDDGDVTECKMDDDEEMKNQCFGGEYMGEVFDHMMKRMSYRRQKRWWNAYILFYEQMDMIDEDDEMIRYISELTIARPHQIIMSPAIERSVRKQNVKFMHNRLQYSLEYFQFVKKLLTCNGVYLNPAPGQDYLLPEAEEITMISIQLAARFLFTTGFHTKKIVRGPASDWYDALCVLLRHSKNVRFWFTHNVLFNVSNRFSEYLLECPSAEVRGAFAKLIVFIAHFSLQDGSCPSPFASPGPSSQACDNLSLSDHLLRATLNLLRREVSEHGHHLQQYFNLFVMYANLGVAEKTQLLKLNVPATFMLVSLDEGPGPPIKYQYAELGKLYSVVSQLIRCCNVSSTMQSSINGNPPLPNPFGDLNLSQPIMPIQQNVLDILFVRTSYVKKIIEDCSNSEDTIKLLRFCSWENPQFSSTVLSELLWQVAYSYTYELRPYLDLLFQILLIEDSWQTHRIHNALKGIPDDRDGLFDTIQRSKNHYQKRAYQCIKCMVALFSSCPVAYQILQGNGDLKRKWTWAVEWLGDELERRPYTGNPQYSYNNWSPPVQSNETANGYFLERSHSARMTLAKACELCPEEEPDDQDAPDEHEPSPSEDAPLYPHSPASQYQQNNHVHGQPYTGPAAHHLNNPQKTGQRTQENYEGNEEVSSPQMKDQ
In short: (§1)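 Using Biotin-Ahx-Ub-VS at 0.5 µM final for 1 h, DUBs were labelled in HEK293T lysate (495 µg per sample) that had first been treated in triplicate with fragment at 200 µM or vehicle for 3 h. NeutrAvidin enrichment, LysC and trypsin digestion and diaPASEF LC-MS/MS followed. Spectronaut label-free quantities were global-median-normalised. Values are average log2 fragment/vehicle ratios by unpaired t-test, using proteins with ≥2 unique peptides.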

UniProt P51784 = target: UniProt P51784
Sequence of UniProt P51784 (P51784 whole entry): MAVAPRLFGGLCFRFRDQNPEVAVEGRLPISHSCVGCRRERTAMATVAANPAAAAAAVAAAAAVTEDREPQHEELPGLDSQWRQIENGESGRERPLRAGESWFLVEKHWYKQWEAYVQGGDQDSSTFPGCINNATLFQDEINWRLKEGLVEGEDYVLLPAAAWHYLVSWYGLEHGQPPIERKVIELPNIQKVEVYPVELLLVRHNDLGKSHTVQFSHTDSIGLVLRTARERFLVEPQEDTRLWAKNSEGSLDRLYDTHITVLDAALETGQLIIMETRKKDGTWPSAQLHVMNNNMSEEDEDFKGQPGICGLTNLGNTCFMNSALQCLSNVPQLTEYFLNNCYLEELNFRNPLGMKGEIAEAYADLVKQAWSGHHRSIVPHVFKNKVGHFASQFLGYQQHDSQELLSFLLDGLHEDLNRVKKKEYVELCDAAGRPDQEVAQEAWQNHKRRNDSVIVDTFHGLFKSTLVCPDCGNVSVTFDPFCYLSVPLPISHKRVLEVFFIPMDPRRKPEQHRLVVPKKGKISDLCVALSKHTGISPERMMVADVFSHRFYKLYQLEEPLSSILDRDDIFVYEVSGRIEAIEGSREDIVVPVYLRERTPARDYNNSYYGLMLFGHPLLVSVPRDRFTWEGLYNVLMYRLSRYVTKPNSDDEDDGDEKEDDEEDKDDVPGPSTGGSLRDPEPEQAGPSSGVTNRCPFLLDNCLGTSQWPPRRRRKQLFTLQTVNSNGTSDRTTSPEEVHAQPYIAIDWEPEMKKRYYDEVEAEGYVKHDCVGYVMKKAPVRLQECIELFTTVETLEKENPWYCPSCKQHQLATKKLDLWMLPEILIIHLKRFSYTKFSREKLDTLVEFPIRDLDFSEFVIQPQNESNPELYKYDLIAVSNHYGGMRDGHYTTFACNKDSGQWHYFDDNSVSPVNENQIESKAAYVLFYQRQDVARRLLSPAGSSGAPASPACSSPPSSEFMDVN
In short: as §1

UniProt Q5T2D3 = target: T1, UniProt Q5T2D3
T1 sequence (whole entry): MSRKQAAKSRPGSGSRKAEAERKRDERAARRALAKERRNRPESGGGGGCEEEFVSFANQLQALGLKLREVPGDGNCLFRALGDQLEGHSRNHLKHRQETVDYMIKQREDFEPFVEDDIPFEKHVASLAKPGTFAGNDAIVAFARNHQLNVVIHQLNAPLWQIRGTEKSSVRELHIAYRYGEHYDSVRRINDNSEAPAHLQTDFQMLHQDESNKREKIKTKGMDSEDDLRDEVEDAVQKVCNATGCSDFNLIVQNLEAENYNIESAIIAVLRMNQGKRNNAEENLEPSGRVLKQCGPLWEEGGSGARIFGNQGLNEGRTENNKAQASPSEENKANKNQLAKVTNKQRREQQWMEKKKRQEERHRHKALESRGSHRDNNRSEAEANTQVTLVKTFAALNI
In short: as §1

UniProt Q8TE49 = target: T2, UniProt Q8TE49
T2 sequence (whole entry): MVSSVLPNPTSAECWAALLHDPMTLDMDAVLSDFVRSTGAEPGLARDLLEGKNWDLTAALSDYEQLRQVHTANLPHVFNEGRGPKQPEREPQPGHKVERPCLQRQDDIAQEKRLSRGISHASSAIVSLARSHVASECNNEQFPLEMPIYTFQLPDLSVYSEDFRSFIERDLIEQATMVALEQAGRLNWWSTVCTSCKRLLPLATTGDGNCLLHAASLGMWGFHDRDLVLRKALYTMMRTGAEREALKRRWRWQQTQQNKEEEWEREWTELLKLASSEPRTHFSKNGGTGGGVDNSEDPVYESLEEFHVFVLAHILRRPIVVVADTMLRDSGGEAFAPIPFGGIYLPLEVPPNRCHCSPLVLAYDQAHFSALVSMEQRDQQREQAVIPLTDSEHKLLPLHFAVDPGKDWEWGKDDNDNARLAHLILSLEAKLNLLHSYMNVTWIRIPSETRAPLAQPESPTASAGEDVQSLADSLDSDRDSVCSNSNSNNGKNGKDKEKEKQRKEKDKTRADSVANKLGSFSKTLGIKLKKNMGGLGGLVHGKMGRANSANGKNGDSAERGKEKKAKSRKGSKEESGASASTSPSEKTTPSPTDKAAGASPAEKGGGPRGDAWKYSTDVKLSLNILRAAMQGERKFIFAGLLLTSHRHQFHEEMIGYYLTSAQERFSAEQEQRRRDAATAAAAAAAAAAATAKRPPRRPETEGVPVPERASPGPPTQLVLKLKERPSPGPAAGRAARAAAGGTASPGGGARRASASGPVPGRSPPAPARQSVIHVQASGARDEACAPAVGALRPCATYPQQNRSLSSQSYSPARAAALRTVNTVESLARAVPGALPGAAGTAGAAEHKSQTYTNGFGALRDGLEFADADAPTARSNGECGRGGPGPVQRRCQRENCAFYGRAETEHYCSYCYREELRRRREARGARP
In short: as §1

UniProt Q9P2H5 = target: T3, UniProt Q9P2H5
T3 sequence (whole entry): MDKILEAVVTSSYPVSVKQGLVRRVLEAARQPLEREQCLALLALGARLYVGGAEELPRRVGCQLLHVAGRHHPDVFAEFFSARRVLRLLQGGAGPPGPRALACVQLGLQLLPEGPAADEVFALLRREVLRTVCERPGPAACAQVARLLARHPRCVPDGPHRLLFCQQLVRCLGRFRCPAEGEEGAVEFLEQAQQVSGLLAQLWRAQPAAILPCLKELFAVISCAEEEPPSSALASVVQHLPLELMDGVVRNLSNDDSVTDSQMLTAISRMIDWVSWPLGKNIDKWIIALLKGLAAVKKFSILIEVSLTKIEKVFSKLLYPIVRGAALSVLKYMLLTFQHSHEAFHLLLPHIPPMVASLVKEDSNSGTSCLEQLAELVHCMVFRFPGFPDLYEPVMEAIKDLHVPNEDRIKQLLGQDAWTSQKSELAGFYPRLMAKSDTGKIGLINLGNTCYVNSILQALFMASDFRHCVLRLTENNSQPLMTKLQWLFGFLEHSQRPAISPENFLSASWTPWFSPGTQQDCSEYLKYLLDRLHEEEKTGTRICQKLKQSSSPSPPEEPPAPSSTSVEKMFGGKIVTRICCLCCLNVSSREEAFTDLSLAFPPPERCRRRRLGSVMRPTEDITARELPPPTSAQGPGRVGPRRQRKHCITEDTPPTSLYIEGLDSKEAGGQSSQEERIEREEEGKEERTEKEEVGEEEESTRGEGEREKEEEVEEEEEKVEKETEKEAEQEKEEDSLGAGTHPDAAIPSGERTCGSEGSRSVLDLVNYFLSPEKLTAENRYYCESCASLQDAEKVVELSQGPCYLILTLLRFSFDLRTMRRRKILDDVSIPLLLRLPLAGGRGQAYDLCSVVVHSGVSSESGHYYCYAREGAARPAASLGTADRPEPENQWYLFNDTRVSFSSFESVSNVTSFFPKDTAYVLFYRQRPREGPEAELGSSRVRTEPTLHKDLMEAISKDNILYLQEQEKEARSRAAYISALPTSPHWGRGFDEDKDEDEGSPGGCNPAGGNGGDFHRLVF
In short: as §1

UniProt Q9UGI0 = target: T4, UniProt Q9UGI0
T4 sequence (whole entry): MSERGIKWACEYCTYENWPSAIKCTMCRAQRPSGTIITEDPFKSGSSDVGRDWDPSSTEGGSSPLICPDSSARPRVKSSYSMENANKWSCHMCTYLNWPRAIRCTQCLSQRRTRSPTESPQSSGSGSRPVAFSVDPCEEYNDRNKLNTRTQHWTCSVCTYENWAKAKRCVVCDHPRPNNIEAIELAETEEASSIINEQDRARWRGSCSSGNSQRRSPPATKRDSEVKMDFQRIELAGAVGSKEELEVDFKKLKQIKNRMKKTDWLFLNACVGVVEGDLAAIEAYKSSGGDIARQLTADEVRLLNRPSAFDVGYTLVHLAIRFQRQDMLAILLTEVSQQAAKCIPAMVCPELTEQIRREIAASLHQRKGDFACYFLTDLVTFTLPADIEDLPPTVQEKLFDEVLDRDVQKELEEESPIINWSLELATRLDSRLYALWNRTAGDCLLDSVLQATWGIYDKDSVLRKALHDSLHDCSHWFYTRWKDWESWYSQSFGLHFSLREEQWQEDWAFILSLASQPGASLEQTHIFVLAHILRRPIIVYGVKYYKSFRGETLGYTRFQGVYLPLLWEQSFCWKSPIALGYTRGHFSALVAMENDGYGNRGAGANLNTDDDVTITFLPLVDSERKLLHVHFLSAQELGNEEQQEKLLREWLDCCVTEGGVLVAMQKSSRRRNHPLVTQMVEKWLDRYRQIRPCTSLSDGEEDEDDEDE
In short: as §1

YOD1 = target: T5, YOD1 (UniProt Q5VVQ6)
T5 sequence (whole entry): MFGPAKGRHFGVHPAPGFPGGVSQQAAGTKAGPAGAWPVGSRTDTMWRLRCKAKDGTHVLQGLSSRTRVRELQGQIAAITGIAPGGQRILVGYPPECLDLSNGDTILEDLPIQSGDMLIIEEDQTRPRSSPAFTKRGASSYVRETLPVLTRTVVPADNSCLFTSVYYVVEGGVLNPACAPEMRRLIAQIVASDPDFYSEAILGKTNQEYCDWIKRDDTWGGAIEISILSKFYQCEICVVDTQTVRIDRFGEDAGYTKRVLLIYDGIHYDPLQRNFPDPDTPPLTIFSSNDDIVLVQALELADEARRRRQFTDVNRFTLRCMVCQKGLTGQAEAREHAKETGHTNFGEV
In short: as §1

Measured: log2 ratio of Biotin-Ahx-Ub-VS probe labelling

Cl.O=C(CCl)N[C@H]1C[C@@H](n2cccn2)C1
inactive: UniProt O00507 -0.599 | UniProt P51784 0.0814 | UniProt Q5T2D3 0.0298 | UniProt Q8TE49 -0.369 | UniProt Q9P2H5 0.122 | UniProt Q9UGI0 -0.284 | YOD1 -0.324

O=C(CCl)NC1CCOc2ccccc21 (configuration not stated)
active: UniProt Q8TE49 -1.79
inactive: UniProt O00507 -0.574 | UniProt P51784 -0.702 | UniProt Q5T2D3 -0.795 | UniProt Q9P2H5 -0.687 | UniProt Q9UGI0 -0.865 | YOD1 -0.774

Cl.Cn1ncc2c1CC(NC(=O)CCl)CC2 (configuration not stated)
inactive: UniProt O00507 0.311 | UniProt P51784 0.0472 | UniProt Q5T2D3 -0.0643 | UniProt Q8TE49 -0.377 | UniProt Q9P2H5 -0.257 | UniProt Q9UGI0 -0.162 | YOD1 0.181

Cc1ccc(CC(CO)CNC(=O)CCl)cc1 (configuration not stated)
inactive: UniProt O00507 -0.3 | UniProt P51784 -0.172 | UniProt Q5T2D3 -0.293 | UniProt Q8TE49 -0.933 | UniProt Q9P2H5 -0.149 | UniProt Q9UGI0 -0.929 | YOD1 -0.164

O=C(CCl)N1CCOC(c2cccc(F)c2)C1 (configuration not stated)
active: UniProt Q8TE49 -1.26 | UniProt Q9UGI0 -1.44
inactive: UniProt O00507 0.244 | UniProt P51784 -0.328 | UniProt Q5T2D3 -0.182 | UniProt Q9P2H5 -0.416 | YOD1 -0.0782

Cl.Cn1ncc2c1CCCC2NC(=O)CCl (configuration not stated)
inactive: UniProt O00507 -0.0339 | UniProt P51784 -0.154 | UniProt Q5T2D3 -0.121 | UniProt Q9P2H5 -0.276 | UniProt Q9UGI0 0.0166 | YOD1 -0.109
active: UniProt Q8TE49 -3.69

O=C(CCl)N1CCC(c2ccn[nH]2)C1 (configuration not stated)
inactive: UniProt O00507 -0.147 | UniProt P51784 -0.136 | UniProt Q5T2D3 -0.179 | UniProt Q8TE49 -0.464 | UniProt Q9P2H5 -0.282 | UniProt Q9UGI0 -0.767 | YOD1 0.0756

N#Cc1ccc(Cl)cc1NC(=O)CCl
inactive: UniProt O00507 -0.451 | UniProt P51784 0.0676 | UniProt Q5T2D3 -0.0728 | UniProt Q8TE49 -0.577 | UniProt Q9P2H5 0.0403 | UniProt Q9UGI0 -0.441 | YOD1 0.0565

CNC(=O)C1CCN(C(=O)CCl)CC1
inactive: UniProt O00507 -0.581 | UniProt P51784 0.091 | UniProt Q5T2D3 0.0899 | UniProt Q8TE49 -0.129 | UniProt Q9P2H5 0.179 | UniProt Q9UGI0 0.0343 | YOD1 -0.239

O=C(CCl)N1CCC[C@@H]1c1ccon1
inactive: UniProt O00507 -0.592 | UniProt P51784 -0.16 | UniProt Q5T2D3 -0.395 | UniProt Q8TE49 -0.398 | UniProt Q9P2H5 -0.248 | UniProt Q9UGI0 -0.626 | YOD1 -0.749

COc1ccc(CN(C)C(=O)CCl)cc1
inactive: UniProt O00507 -0.339 | UniProt P51784 0.00264 | UniProt Q5T2D3 -0.273 | UniProt Q8TE49 -0.895 | UniProt Q9P2H5 0.0343 | UniProt Q9UGI0 -0.846 | YOD1 -0.295
